Among all 310,000 compounds or so, about 14,000 (4.5%) showed an effect of 50% or more. The effect is printed as a negative number. The sample as a whole holds a higher share of strong results than the screen did.
target: human ether-à-go-go-related gene (hERG) potassium channel (human, UniProt Q12809); assay: primary screen, population patch clamp on CHO cells stably expressing hERG; higher = less effect of the substance
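Further: peak tail current of the secondary pulse compared with the same well before compound.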

Sequence of human ether-à-go-go-related gene (hERG) potassium channel (Q12809 whole entry, looked up): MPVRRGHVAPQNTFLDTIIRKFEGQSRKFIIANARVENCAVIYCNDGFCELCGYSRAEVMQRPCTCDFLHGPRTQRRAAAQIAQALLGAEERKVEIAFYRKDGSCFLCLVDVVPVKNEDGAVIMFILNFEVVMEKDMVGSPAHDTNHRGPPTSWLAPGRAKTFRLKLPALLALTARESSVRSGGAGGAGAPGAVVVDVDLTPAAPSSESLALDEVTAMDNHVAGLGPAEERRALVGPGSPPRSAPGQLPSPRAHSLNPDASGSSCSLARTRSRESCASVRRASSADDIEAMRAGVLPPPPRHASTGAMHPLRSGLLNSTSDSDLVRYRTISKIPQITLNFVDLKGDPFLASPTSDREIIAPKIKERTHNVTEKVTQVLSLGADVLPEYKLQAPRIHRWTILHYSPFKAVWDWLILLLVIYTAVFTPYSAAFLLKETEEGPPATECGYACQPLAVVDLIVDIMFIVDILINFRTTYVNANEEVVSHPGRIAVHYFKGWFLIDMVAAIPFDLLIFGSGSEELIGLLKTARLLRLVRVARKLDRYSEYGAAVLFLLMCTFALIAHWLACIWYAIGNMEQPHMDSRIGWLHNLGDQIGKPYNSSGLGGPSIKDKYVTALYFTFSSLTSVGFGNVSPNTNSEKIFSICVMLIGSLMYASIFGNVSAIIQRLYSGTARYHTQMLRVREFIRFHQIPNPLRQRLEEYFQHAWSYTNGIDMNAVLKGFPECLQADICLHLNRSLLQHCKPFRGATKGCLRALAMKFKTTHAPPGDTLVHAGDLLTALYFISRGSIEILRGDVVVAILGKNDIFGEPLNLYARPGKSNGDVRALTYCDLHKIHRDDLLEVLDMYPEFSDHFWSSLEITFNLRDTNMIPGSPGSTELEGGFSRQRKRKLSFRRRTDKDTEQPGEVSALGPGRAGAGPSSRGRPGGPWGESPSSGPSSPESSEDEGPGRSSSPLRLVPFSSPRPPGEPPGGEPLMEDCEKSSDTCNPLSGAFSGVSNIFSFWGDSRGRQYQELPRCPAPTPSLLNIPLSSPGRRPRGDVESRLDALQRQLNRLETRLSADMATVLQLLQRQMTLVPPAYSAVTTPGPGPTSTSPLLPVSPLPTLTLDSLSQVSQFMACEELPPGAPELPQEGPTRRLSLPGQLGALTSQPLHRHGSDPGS

Structure (SMILES)	hERG current change (%, negative = inhibition) at 10uM [%]
C=C(C)C1CC=C(C)/C(=N/NC(=O)COc2cccc3ccccc23)C1 (stereo not shown)	10.9
COc1ccc(C(CNC(=O)C(=O)Nc2ccc3c(c2)OCO3)N2CCN(C)CC2)cc1 (stereo not shown)	-50.9
O=C(CCC(=O)N1CCCC(Nc2ccccc2)C1)c1ccc(F)cc1 (stereo not shown)	-8.8
COc1ccc(-c2noc(CN3CCCCC3c3nccn3C)n2)cc1 (stereo not shown)	-6.83
Cc1cc(OCC(=O)N2CCC(C(=O)O)(c3ccccc3)CC2)c2c(C)cc(=O)oc2c1	11.6
Fc1ccc(C2c3[nH]c4ccccc4c3CCN2Cc2cccn2-c2ncccn2)cc1 (stereo not shown)	-52.2
CCOC(=O)C1CCN(CC(O)COCc2ccccc2)CC1.O=C(O)C(=O)O (stereo not shown)	-31.1
COc1ccc(C(=O)Nc2ccnn2C2CCN(CCC(C)c3ccc(C)o3)CC2)cc1 (stereo not shown)	-67
c1csc(Cn2nnnc2CN2CCN(c3nc4ccccc4s3)CC2)c1	-46
Cc1ccc(C)c(N2CCN(C(=O)Cc3c(C(=O)O)[nH]c4ccc(Cl)cc34)CC2)c1	10.1
O=C(Nc1ccc(N2CCCCCC2)cc1)c1ccc[nH]1	-15.6
CC1CN(S(=O)(=O)c2ccc(C(=O)N3CCc4ccccc43)cc2)CC(C)O1 (stereo not shown)	15.9
CCN1CCN(c2ccc(S(=O)(=O)N3CCOCC3)cc2NC(=O)/C=C/c2ccc(OC)c(OC)c2)CC1	10.4
O=C(O)c1cccc(N2C(=O)c3cccc4cccc(c34)C2=O)c1	12.7
CNC(=S)Nc1ccc([N+](=O)[O-])cc1	11.9
COc1cc(Cl)c(C)cc1NC(=O)CSc1nnc(-c2cccnc2)n1Cc1ccco1	-56.9
Cn1c(SCC(=O)N2CCCc3ccccc32)nnc1-c1c[nH]c2ccccc12	-10.2
COC(=O)c1sccc1NC(=O)c1cc(OC)c(OC)c(OC)c1	3.09
Cc1cc(C(=O)OCC(=O)Nc2cccc(S(=O)(=O)N3CCOCC3)c2)c(C)o1	-19.6
CCOc1ccccc1NC(=O)CN1CCC(C(=O)c2ccc(OC)cc2)CC1	-65.9
C(=C\c1ccccn1)/c1ccccn1	24.4
CC(NC(=O)c1cccc(S(=O)(=O)N2CCN(Cc3ccccc3)CC2)c1)c1ccc(Br)cc1 (stereo not shown)	-17.6

Structure (SMILES)	hERG current change (%, negative = inhibition) at 10uM [%]
O=C(Cn1cnc2sc(-c3ccccc3)cc2c1=O)NCc1ccco1	-3.75
CCOc1ncccc1C(=O)Nc1cccc(S(=O)(=O)NC2=NCCC2)c1	-6.34
c1ccc(-c2ccccc2OCCCCn2ccnc2)cc1	-26.4
OC(COc1ccc(F)cc1Cl)CN1CCc2ccccc2C1 (stereo not shown)	-41.7
CN(C)CCCCOc1cccc(Br)c1.O=C(O)C(=O)O	-23.7
CCn1c(CNC(=O)c2ccc(OC)c(OC)c2)nnc1SCC(=O)c1ccc(OC)cc1	-0.747
Cc1cc(C)n(-c2cc(N3CCN(S(=O)(=O)c4ccc(Cl)cc4)CC3)ccc2[N+](=O)[O-])n1	-32.8
Cc1cc(-c2cccs2)c2c(n1)sc1c(=O)[nH]c(=O)[nH]c12	5.3
CCCS(=O)(=O)N1CCCC(C(=O)NCc2ccc(C)cc2)C1 (stereo not shown)	4.91
CCOC(=O)N1CCC(NC(=O)CSCc2nc(-c3ccc(OC)c(OC)c3)oc2C)CC1	-2.5
Cn1c(CC(=O)Nc2ccccc2F)nnc1SCC(=O)NC1CCCC1	11
COc1ccc(N(CC(=O)NC2CCCC2)C(=O)c2ccc(C)s2)cc1OC	15.8
COc1cc([N+](=O)[O-])c(C(=O)N2CCOCC2)c([N+](=O)[O-])c1	7.66
O=C(CN(C(=O)c1csnn1)c1cccc(F)c1)NCc1ccc2c(c1)OCO2	-7.22
COCCN1C=C(C(=O)OC)C(c2ccccc2C(F)(F)F)C(C(=O)OC)=C1	-8.36
Cc1ccc([N+](=O)[O-])c(OCCN2CCC(Cc3ccccc3)CC2)c1.O=C(O)C(=O)O	-73
C=CCc1cc(Cl)ccc1OCCCNC(C)C.O=C(O)C(=O)O	-40.1
CCOC(=O)COc1ccc(S(=O)(=O)N2CCN(c3ccc(F)cc3)CC2)cc1	-60
O=C(CSc1nc2ccccc2c(=O)n1CC1CCCO1)N1CCN(c2ccccc2)CC1 (stereo not shown)	-73.4
O=C(CCCc1nc(-c2ccc(Cl)cc2)no1)Nc1cccnc1	-24.6
Cc1ccc(CN2CCSc3ccc(C(=O)NCc4cccnc4)cc32)cc1	-2.7
CCN(CC1CCCN(CCc2cccc(OC)c2)C1)C(=O)c1ccoc1C (stereo not shown)	-62.8

Structure (SMILES)	hERG current change (%, negative = inhibition) at 10uM [%]
CCn1nc(C)c(CNC(=O)Nc2ccccc2C(=O)OC)c1C	13.5
COc1ccc(-n2c(SC3CCOC3=O)nc3ccccc3c2=O)cc1OC (stereo not shown)	-4.64
Cc1cc(NCc2ccco2)nc(N2CCC(C(=O)NC3CCCCC3)CC2)n1	-71.1
COc1cccc(CN2CC(C(=O)N3CCN(c4ccc(Cl)cc4)CC3)CCC2=O)c1 (stereo not shown)	-70.9
O=C(/C=C/c1ccccc1)NCCS(=O)(=O)N1CCN(c2ccccc2F)CC1	-3.41
CN1C(C(=O)NCC2CC2)CC2Cn3c(nc4cc5ccccc5cc43)C21 (stereo not shown)	-21.2
COc1ccc(OC(C)C(=O)N2CCC(C)CC2)cc1 (stereo not shown)	-5.47
Cc1ccc(NC(=O)CSc2nnc(-c3ccccn3)n2N)cc1F	-48.5
Nc1nc(COC(=O)C2CC(=O)N(CCc3ccccc3)C2)nc(Nc2ccccc2)n1 (stereo not shown)	-52.2
CCOCCCNCc1cc(Br)ccc1OCC.Cl	-55.5
CC(C)c1ccc(OCCCN2CCCC2)cc1	-67.1
CCOc1ccccc1CN1C2CCC1CC(c1ccc(C)cc1)C2 (stereo not shown)	-60.9
CCc1ccc(Nc2nnc(SCC(=O)c3c(N)n(C4CC4)c(=O)[nH]c3=O)s2)cc1	-17.7
O=C(O)CC(c1cccc(C(F)(F)F)c1)N1CCS(=O)(=O)CC1 (stereo not shown)	2.42
Cc1ccc(N(Cc2ccccc2)C(=O)c2cc(S(=O)(=O)N3CCOCC3)ccc2C)cc1	-27.4
CC(=O)N1CN(C2CC(C)(C)NC(C)(C)C2)Cc2c1sc1c2CCCC1	6.77
O=C(NCC1CCCN1S(=O)(=O)c1cccs1)c1ccccc1 (stereo not shown)	16.5
CC12CCC(C(=O)Nc3ccccc3Br)(C/C1=N\O)C2(C)C (stereo not shown)	4.44
COc1ccc(OC)c(/C=C2\Oc3cc(OCC(=O)N4CC(O)C[C@H]4C(=O)O)ccc3C2=O)c1 (stereo partly shown)	4.97
O=[N+]([O-])c1ccc(CSc2nnc(Cc3ccccc3)n2-c2ccc(F)cc2)cc1	-48.7
O=C(c1cc(C2CC2)nn1-c1ccccc1)N1CCN(S(=O)(=O)c2cccc(F)c2)CC1	-28.1
O=C1Cc2ccccc2Sc2ccccc21	1.13

Structure (SMILES)	hERG current change (%, negative = inhibition) at 10uM [%]
COc1cccc(OCC(O)CN2CCN(c3ccc(F)cc3)CC2)c1.Cl (stereo not shown)	-58.6
CCn1c(SCC(=O)Nc2cc(C)c(Cl)cc2OC)nnc1-c1ccco1	-4.93
CC(NCc1ccc2c(c1)OCO2)C(=O)NC1CCCc2ccccc21.O=C(O)C(=O)O (stereo not shown)	-22.6
O=C(CCN1CCN(CC(=O)Nc2ccccc2F)CC1)Nc1ccccc1F	-65.4
Cc1ccc(S(=O)(=O)Cc2ccc(C(=O)N3CCc4ccccc4C3)o2)cc1	-62.2
O=C(Nc1ccc(Nc2ccccc2)cc1)c1c(Cl)cccc1Cl	12.3
Cc1oc2nc(SCC(=O)NC3CCCCC3)nc(N)c2c1C	-14.8
COc1ccc(NC(=O)Cn2c(C)cc(=O)c3ccccc32)cc1	-7.76
COc1ccccc1NC(=O)C(C)OC(=O)Cc1n[nH]c(=O)c2ccccc12 (stereo not shown)	9.99
O=c1[nH]c2ccccc2nc1-c1cccs1	1.66
COc1ccc(OCC(O)CN2CCCC2)cc1 (stereo not shown)	15.2
Cn1c(COc2ccc([N+](=O)[O-])cc2)nnc1SCC(N)=O	1.54
COc1ccccc1NC(=O)Nc1ncccc1C	-1.09
CC(CCc1ccc(O)cc1)NCc1ccc(Cl)cc1Cl (stereo not shown)	-63.8
Cn1c(=O)c(=O)n(C)c2cc(S(=O)(=O)N3CCC(Cc4ccccc4)CC3)ccc21	-10.9
O=C1CC2(CCCC2)Oc2ccc(Cl)cc21	8.19
CCn1cnc2cc(NCc3ccc(OC)cc3)ccc21	-39.4
O=c1[nH]c(/C=C\c2ccc(O)c(O)c2)nc(O)c1[N+](=O)[O-]	16.2
CSc1cccc(NC(=S)N2CCC(N(C)C3CCCC3)CC2)c1	-29.2
C#C[C@]1(O)CC[C@H]2[C@@H]3CCC4=Cc5oncc5C[C@]4(C)[C@H]3CC[C@@]21C	-15.3
COc1cccc(N2CCN(C(c3ccccn3)c3nnnn3C(C)(C)C)CC2)c1 (stereo not shown)	1.38
CC(=O)O.CC(=O)Oc1ccc2c(c1)OC(c1ccccc1)CC21CC(C)(C)NC(=O)N1 (stereo not shown)	3.82

Reference: PMC4336329 (PLoS ONE, 2015)
